The list is not random: actives were taken first. Their share in the collection is about 2.2%.
Mito fusion act: qHTS Assay for Small Molecule Inhibitors of Mitochondrial Division or Activators of Mitochondrial Fusion; S. cerevisiae fusion-defective mutant growth rescue, CellTiterGlo 48 h; Potency, µM (series often up to 46.1 µM), for inactives: at the highest dose growth rescue (activation), most hits filed as activators; 320,000 tested, 0.23% active; AID 485298, 2010; also: % of control where 0% means no effect; nearly all actives have a fitted effect of over 45% in size
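Growth-rescue viability read-out: after 48 h at the non-permissive 37C in glycerol/ethanol YPEG, yeast mitochondrial fusion mutants are measured by CellTiterGlo luminescence; compounds (23 nl pinned per well) restoring growth score as division inhibitors or fusion activators.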
Abeta yeast res: qHTS for compounds that reverse cellular toxicity of Amyloid beta (A-beta) peptide in yeast: Primary Screen; yeast expressing A-beta42, growth rescue, OD600, 48 h; response scale: 0% DMSO, 100% iron-clioquinol control; Potency, µM (doses to about 46.1 µM), usual class: activators; 410,000 tested, 0.063% active; AID 1347071, 2019; also: nearly all actives have a fitted effect of over 55% in size
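Growth rescue measured by 600 nm absorbance after 48 h yeast culture at 30 C with compound. Values normalized between DMSO and an equimolar ferric chloride plus clioquinol control.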
FUS yeast rescue: qHTS for Suppressors of FUS Proteinopathy: Primary screen using FUS-linked yeast assay. Potency, µM (titrated, usually from 76.6 µM), usual class: activators. AID 1347120, 2019. 390,000 tested, 0.24% active. S. cerevisiae FUS-expressing, growth rescue, OD600, 24 h;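 also: plate controls were DMSO vehicle for no effect and reference control for full effect; nearly all actives have a fitted effect of over 55% in size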
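Galactose (2%) drives FUS expression in yeast precultured in raffinose; seeding density OD 0.005. Test compounds incubated 24hr at 30C and 99% humidity before absorbance at 600 nm was measured.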
aSyn yeast inh: qHTS of alpha-syn Inhibitors; Potency, µM (highest dose often 46.1 µM), without a hit: at the highest dose growth rescue (activation), hits mostly activators; AID 652106, 2013; 370,000 tested, 0.14% active; Yeast expressing alpha-synuclein, growth rescue, BacTiter-Glo, 24 h; also: % of control where 0% means no effect; nearly all actives have a fitted effect of over 65% in size
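Rescue of yeast growth: cells expressing toxic alpha-synuclein, induced in galactose at OD600 0.02, incubated with compound 24 h at 30 C. ATP luminescence quantified growth; inhibitors of toxicity appear as activators.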
TDP-43 yeast inh: qHTS of TDP-43 Inhibitors. TDP-43 expressing yeast growth rescue, BacTiter-Glo, 24 h. Potency, µM (highest dose often 46.1 µM), for inactives: top-dose growth rescue (activation), most hits filed as activators. 410,000 tested, 1.8% active; also: % of control where 0% means no effect; nearly all actives have a fitted effect of over 50% in size
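Yeast cells expressing TDP-43 under galactose induction are exposed to compounds for 24 hr at 30 deg C. BacTiter-Glo luminescence measures growth, so protective compounds score as activators.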
An asterisk follows results filed as active; i = inactive; u = inconclusive; x = not tested or not shown; ! = not confirmed by another sample; [ ] = remark or other dose. Calls follow the shape of the dose curve; as a rule, active = well fitted curve in the direction sought with a large enough effect; inconclusive = small, poorly fitted or top-dose-only effect, or another doubt; inactive = no such curve, though single readings can be large; an effect the other way counts as inactive or inconclusive. Potency is read from the fitted curve at half-maximal effect.

SMILES	Mito fusion act	Abeta yeast res	FUS yeast rescue	aSyn yeast inh	TDP-43 yeast inh
CC(C)[C@@H](CO)N(C)S(=O)(=O)c1ccccc1Br	x	i	i	-5%	5%
COc1ccc(-c2ccc(CN3C(C(C)C)C(=O)N(Cc4cn(CCC5OCCO5)nn4)CCS3(=O)=O)cc2)cc1 (stereo not given)	x	i	u	6%	35µM*
Cc1cccc(N=Nc2c(C)nn(-c3ccccc3)c2N)c1C	-8%	i	x	-20%	20µM*
O=C(Cc1ccccc1)Nc1cccc(N2C(=O)C=CC2=O)c1	-2%	i	x	2%	6.3µM*
CC(=O)Nc1cc(O)c2nonc2c1O	x	x	x	-41%	x
COC(=O)NNC(=O)c1ccc(C)c(Br)c1	-28%	u	x	2%	20µM*
Cc1ccc(-c2nnn3c2nc(Cl)c2ccccc23)cc1	-9%	i	i	-17%	5%
CC(=O)NC1=C(NC2CCS(=O)(=O)C2)C(=O)c2ccccc2C1=O (stereo not given)	-1%	i	x	-8%	25µM*
Cc1ccc2nc(NC(=O)c3ccc(S(=O)(=O)N4CCC(C)CC4)cc3)sc2c1	x	i	i	-8%	4%
CN=c1scc(C)n1/N=C/c1cc(Br)c(O)c(OC)c1	-12%	i	i	-2%	11µM*
CCC(=O)N1CCc2cc(S(=O)(=O)NCCC(=O)Nc3ccc(C)cc3C)ccc21	x	i	i	x	9%
Cc1ccc(SCC(=O)NC(=O)c2ccccc2Br)c(C)c1	x	i	x	15%	13µM*
O=C(/C=C/c1ccccc1)NC(=S)NNC(=O)c1cnccn1	-11%	i	i	-47%	-84%
C/C(=C\C(=S)Nc1ccccc1)Nc1ccc2ccccc2c1	1%	i	i	-2%	13µM*
COc1ccc([N+](=O)[O-])cc1NC(=O)CC(C)c1ccccc1 (stereo not given)	-3%	u	i	-1%	16µM*
COc1ccc([C@H]2/C=C\CN(C(=O)CC(C)(C)C)[C@@H](C)C(=O)N2Cc2ccc(F)cc2)cc1	x	i	i	3%	35µM*
C#Cc1ccc(NC(=O)C2(C)CCN2C(=O)CC(c2ccccc2)c2ccccc2)cc1 (stereo not given)	x	i	u	12%	10%
Cc1cc(C)cc(C(=O)NCCc2sc(-c3ccc(F)cc3)nc2C)c1	x	i	i	x	12%
CC(C)C[C@H](NC(=O)c1nc[nH]c1C(=O)NC1CCN(C(=O)OC(C)(C)C)CC1)C(=O)OC(C)(C)C	7%	i	14µM*	-3%	2%
CCCc1cc(=O)[nH]c(-n2[nH]c3c(c2=O)CCCC3)n1	-1%	u	i	25µM*	-19%
Cc1nn(-c2ccccc2)c(OC(=O)C(C)(C)C)c1Sc1ccccc1	x	i	i	x	u
COc1ccc(-c2cc(-c3ccccc3O)[nH]n2)cc1OC	-8%	i	i	11%	13µM*
CCOCCCn1c(SCC(=O)Nc2ccccc2OC)nc2c(oc3ccccc32)c1=O	x	i	u	x	22µM*
CC[N+](CC)(CC)c1ccc(/C=C/c2ccc3ccccc3n2)cc1	x	x	x	-67%	x
CC1=C(C(=O)N(C)C)CC(CC(=O)NCc2cccc3ccccc23)C(=O)N1Cc1ccc(C(C)(C)C)cc1 (stereo not given)	x	i	u	6%	0%
SMILES	Mito fusion act	Abeta yeast res	FUS yeast rescue	aSyn yeast inh	TDP-43 yeast inh
COc1ccc(Oc2c(OC)cc([N+](=O)[O-])c3ncccc23)cc1	x	i	i	3%	35µM*
COc1cccc(Cc2nc3ccccc3nc2SCC(=O)N2CCN(c3ccccc3)CC2)c1	x	i	i	x	19%
O=C(CSc1ccc(Cl)cc1)N1N=CCC1c1ccccc1 (stereo not given)	21%	i	i	-6%	13µM*
O=C(O)c1cc(C(=O)O)cc(N2C(=O)CSC2=S)c1	22%	i	i	7%	14%
CCOC(=O)C1CCN(c2ncnc3c2[nH]c2cccc(OC)c23)CC1	1%	i	22µM*	1%	-14%
COc1cc2cc(CCCOC(=O)c3ccc(F)cc3)oc(=O)c2cc1OC	5%	i	i	-5%	20µM*
O=C(Nc1nc2ccccc2[nH]1)NC1CCCCC1	3%	i	i	-2%	-1%
CCCCCCN1C[C@@H](n2cc(COC(=O)c3ccccc3)nn2)[C@H](O)C[C@@H]1c1ccccc1	x	i	i	25µM*	19%
O=C(CSc1c(Cl)cccc1Cl)N1CCC(c2nc3ccccc3s2)CC1	-7%	i	i	u	-5%
CC(CCc1ccc(O)cc1)NCc1ccc(Br)cc1 (stereo not given)	4%	i	i	-1%	-21%
CC(C)NS(=O)(=O)c1ccc2[nH]c3nc(SCC(=O)Nc4ccc(F)c(F)c4)nnc3c2c1	x	x	x	-12%	x
Cc1ccc(N2CCN(S(=O)(=O)c3ccc(Cl)c4ccccc34)CC2)c(C)c1	x	i	i	1%	19%
Cn1c(=O)c2c(-c3ccccc3Br)n(C(C)(C)C)cc2n(C)c1=O	x	i	i	x	14%
O/N=C/Cc1[nH]c2ccccc2c1-c1ccccc1	-9%	i	i	-6%	16µM*
Cc1cc(SCC(=O)Nc2ccc(Cl)cc2)nc2ccccc12	x	i	i	x	18%
O=[N+]([O-])c1ccc(-c2c(-c3ccccc3)ncc3cc(F)ccc23)cc1	u	i	u	-23%	0%
Cc1ccnc(Nc2nc(-c3ccc(F)cc3)cs2)c1	-2%	i	i	-32%	7.9µM*
COc1cc(-c2coc3c(C(=O)NCc4ccccc4)cccc23)ccc1O	x	i	u	4%	13µM*
Cc1cccc(OCC(=O)Nc2cc(C)c(O)c(-c3nc4ccccc4o3)c2)c1	x	x	x	-8%	x
O=S(=O)(/C(=C/c1ccc(C(F)(F)F)cc1)c1nc2ccccc2[nH]1)c1ccccc1	28%	i	i	-7%	10µM*
CC1(C(=O)Nc2ccc3c(c2)OCCO3)CCN1C(=O)C1(c2ccc(Cl)cc2)CC1 (stereo not given)	x	i	i	6%	35µM*
Oc1ccc(-c2c(C3=CCCCC3)sc3ccccc23)cc1	-11%	i	i	-46%	20µM*
CC(=O)C1=CCC(c2ccc(Cl)cc2)N(S(=O)(=O)c2ccc(C)cc2)C1 (stereo not given)	x	i	u	u	35µM*!
COc1cccc(/C=C/c2ccc3cccc(O)c3n2)c1OC	11%	i	i	18µM*	14µM*
CC(C)C(C)N(Cc1cccc(C(=O)O)c1)C(=O)c1ccc2ccccc2n1 (stereo not given)	x	i	i	4%	1%
O=C1CC(=Nc2ccccc2)NN1c1ccccc1	-6%	u	13µM*	12%	16µM*
Cc1nc(C)c(-c2ccc(SCc3ccc(Cl)cc3)nn2)s1	u	i	u	14%	u
